Results on 87 compounds are retold here after PubChem BioAssay AID652067 (The Scripps Research Institute Molecular Screening Center, 2013).

In all, about 370,000 compounds went through this assay and about 5,400 (1.5%) were called active.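 How the source made its calls: active means activation above the mean of all tested compounds plus 3 SD (cut at about 5.5% in these data); inactive means the rest.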 Only a selection was taken, and actives are over-represented in it overall.

The test system of this assay is DAF-12 nuclear receptor (Haemonchus contortus). As to the kind of experiment: hcDAF-12 driven luciferase reporter activation – cell-based, luminescence, HEK293, lit1-tk-luc reporter, primary screen (AID 652067).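 Further: 100% = response to 3 µM Δ7-dafachronic acid high control.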 To be noted: HEK293 hcDAF-12 lit1-tk-luc reporter, at 6.8 µM, stronger effect = higher value, 0% DMSO, 100% Δ7-dafachronic acid.
For the compound `Cc1cc(NS(=O)(=O)c2ccc(NC(=O)CSc3nnc(-c4ccc(C(C)(C)C)cc4)n3Cc3ccco3)cc2)nc(C)n1`, the activation is -0.89% (inactive). With `COc1ccccc1C(=O)N1O[C@]23C=C[C@]14C[C@@H](O)CC[C@]4(C)C2CC[C@]1(C)[C@@H]([C@H](C)/C=C/[C@H](C)C(C)C)CC[C@H]13` (some centres not stated), the activation is 0.11% (inactive). For `Nc1[nH]c(C(=O)c2ccc(Br)cc2)c(-c2ccc3c(c2)OCO3)c1C(=O)NCCc1c[nH]c2ccccc12`, the activation was 0.26% (inactive). The figure for `O=C(NCc1ccccc1)[C@@H]1CCCN1C(=O)[C@H]1CCCN1C(=O)c1cccc(Cl)c1` is -0.09% (inactive); for `C=CCn1c(=NC(=O)c2cccs2)sc2cc(NC(C)=O)ccc21` it is 6.19% (active); for `CC(C)(C)OC(=O)NCc1cc(F)ccc1/C=C/S(=O)(=O)NCCc1ccccc1` it is -0.58% (inactive). Turning to `c1coc(CCNc2ncnc3ccc(-c4ccc5c(c4)OCO5)cc23)c1`, the activation was 3.8% (inactive). The figure for `Fc1ccc2nc(Nc3nc4c(s3)CCCC4)sc2c1` is 10% (active); for `CC(C)C(=O)Nc1oc(-c2ccccc2)cc1C#N` it is -1.35% (inactive). As for `CCCCn1c(N)c(N(CC(C)C)C(=O)c2cccc(S(=O)(=O)N3CCN(C(C)=O)CC3)c2)c(=O)[nH]c1=O`, the figure is -1.13% (inactive). In the case of `Cc1ccc(OCc2nnc(SC3CCc4ccccc4C3=O)n2C)cc1` (configuration not stated), the activation was 1.15% (inactive). For `CCOc1ccc(NC(=O)CCS(=O)(=O)c2ccc3c(c2)CCCN3C(=O)CC)cc1`, the activation was -1.11% (inactive). For the compound `Cc1noc(C)c1/C=N/Nc1ccc2ccccc2n1`, the activation is 7.4% (active).

On to `Brc1ccc(C2CC(c3ccccc3)=Nc3ccccc3N2)cc1` (configuration not stated), for which the activation is 4.68% (inactive). Take `O=C(N1CCOCC1)N1CC[C@H]2[C@H](CCCN2Cc2ccc(F)cc2)C1`: the activation was 0.64% (inactive). The figure for `N#CC(=C1CCCC1)c1nc(-c2ccc(Cl)cc2)cs1` is -0.23% (inactive); for `COC(=O)Cc1nnn2c1[C@H](C)[C@H](c1ccccc1[N+](=O)[O-])OCC2` it is -0.26% (inactive); for `Cc1cccc(C(=O)Nc2c(-c3ccc(F)cc3)nc3ncccn23)c1` it is -3.14% (inactive).

As to `CC(OC(=O)CNC(=O)c1ccco1)C(=O)Nc1ccc(Cl)cn1` (configuration not stated), the activation is -2.11% (inactive). As for `O=C(Nc1ccc(N2CCOCC2)c(Cl)c1)c1ccc(S(=O)(=O)N2CCOCC2)cc1`, the figure is -2.07% (inactive); as for `NC(=O)c1c(NC(=O)c2ccccc2)sc2c1CCCC2`, 7.46% (active). In the case of `CCOC(=O)N1CCN(C(=O)C[C@H]2C[C@@]3(C(=O)OC)C(=C[C@H](C4CCCC4)O[C@@H]3C)N(Cc3ccccc3)C2=O)CC1`, the activation is -0.64% (inactive). As for `CCCCCCCCN1C(=O)[C@@H](CC(=O)NCc2ccc(C)o2)C[C@@]2(C(=O)OC)C1=C[C@H](C(C)(C)C)O[C@@H]2C`, the figure is 0.67% (inactive); as for `O=C(CCCCCN1C(=O)C2C3C=CC(C3)C2C1=O)Nc1ccccc1` (configuration not stated), -1.48% (inactive); as for `CCOC(=O)c1cccc(NC(=O)CN(C)S(=O)(=O)c2ccc(-c3cocn3)s2)c1`, -1.38% (inactive). The figure for `COC(=O)c1cc(N2CCNCC2)nc2ccccc12` is 0.41% (inactive); for `CC(C)c1ccc(C=NNc2ccc([N+](=O)[O-])cn2)cc1` it is 9.24% (active). The figure for `Nc1ncnc2c1ncn2[C@@H]1O[C@H](C(=O)N[C@@H](CCc2ccccc2)C(=O)N2CCCN(Cc3cccs3)CC2)[C@@H](O)[C@H]1O` is -0.84% (inactive). Regarding `CC(C)Cc1oc(C(=O)O)cc1CN`, the activation was 6.53% (active). On to `COc1ccc(OCc2cc(C(=O)N3CCCC3)no2)c2ccccc12`, for which the activation is 10.3% (active). The figure for `O=C(CSc1nnc(COc2ccccc2)n1-c1ccc(Cl)cc1)Nc1ccc2c(c1)OCO2` is -0.19% (inactive). Turning to `O=C(N/N=C/c1ccc(OC(=O)c2ccccc2Cl)cc1)c1ccc(O)cc1`, the activation was 5.89% (active). Consider `COc1ccc(-n2c(SCC(=O)Nc3ccc4cn[nH]c4c3)nnc2-c2cccnc2)cc1`, for which the activation was -1.7% (inactive). `CCc1ccc(-c2nnn(Cc3nc4ccccc4s3)n2)cc1`: the activation is 3.01% (inactive). As for `COc1ccc(N2CCN(CCNS(=O)(=O)c3ccc([N+](=O)[O-])cc3)CC2)cc1`, the figure is -2.96% (inactive); as for `CCCCNC(=O)C[C@H]1C(=O)N(Cc2ccc(OC)cc2)C2=CCCC[C@@]21C(=O)OCC`, -4.06% (inactive).

For the compound `Cc1ccc(C)c(N2CCN(C(=O)CCc3nc(-c4cccc(C(F)(F)F)c4)no3)CC2)c1`, the activation was 6.2% (active). The figure for `Cc1cc(C)cc(NC(=O)N2CCC(N(C)CCC(C)C)CC2)c1` is -0.86% (inactive).

In the case of `COc1ccc2cc(C(=O)C3CCCN(C(=O)c4sc(C)nc4C)C3)ccc2c1` (configuration not stated), the activation is -2.25% (inactive).

With `Cc1cnc(C)c(N2CCN(C(=O)C3CCC(=O)N(CCc4cccc(F)c4)C3)CC2)n1` (configuration not stated), the activation is -0.94% (inactive). The figure for `CCN(CC)C(=O)CC[C@@H]1CC[C@]2(CCCN(S(=O)(=O)C3CCCCC3)C2)O1` is -3.16% (inactive); for `COc1ccc2cc(CCl)c(Cl)nc2c1` it is -0.92% (inactive). For the compound `CC(C)Cn1c(CCC(=O)O)ccc1-c1cccs1`, the activation was -0.34% (inactive). The figure for `CC(=O)C1=C(C)N(Cc2ccccc2)C(=S)NC1c1cccc(Br)c1` (configuration not stated) is 1.52% (inactive). Regarding `COC(=O)Cc1nnn2c1[C@H](C)[C@@H](OC)c1cc(Br)ccc1-2`, the activation is -1.33% (inactive). Turning to `O=C(NCc1ccc(Cl)cc1)C1CCCN(c2nc3ccccc3o2)C1` (configuration not stated), the activation was -2.71% (inactive).

Regarding `C[C@H](CO)N1C[C@H](C)[C@@H](CN(C)C(=O)Nc2ccccc2F)OCc2cn(nn2)CCCC1=O`, the activation is -0.15% (inactive). As for `COc1ccc(OC)c(-n2cc3c(=O)n(C)c(=O)n(C)c3c2)c1`, the figure is -1.87% (inactive).

As for `CCOc1ncccc1C(=O)OCC(=O)c1c[nH]c2ccccc12`, the activation was 4.68% (inactive). As for `O=C(NC1CCCCC1)C(c1cc2ccccc2o1)n1c(=O)c(-c2ccco2)nc2ccccc21` (configuration not stated), the figure is 9.06% (active). As for `COc1ccc([C@H]2[C@H](C(C)=O)N3N=Cc4ccccc4C3C23C(=O)OC(C)(C)OC3=O)cc1` (some centres not stated), the figure is -0.72% (inactive); as for `N#Cc1cccc(C(=O)NCC2CCN(C(=O)C(=O)c3cc4ccccc4o3)CC2)c1`, -1.58% (inactive). Take `c1cncc(CNc2ccnc(-c3ccc4c(c3)OCO4)n2)c1`: the activation was 0.49% (inactive).

With `CCOC(=O)c1ccccc1C(=O)N1CCOCCOCCOCC1`, the activation is 6.11% (active). As for `CCCCNc1cccc2c1S(=O)(=O)N[C@@H](C)CO2`, the figure is 2.03% (inactive); as for `CCOc1ccccc1-c1cc(C(=O)N/N=C(\C)c2cccnc2)c2ccccc2n1`, 1.52% (inactive); as for `CN(CCO)c1cccc2c1S(=O)(=O)N(Cc1cn(Cc3ccc(C(F)(F)F)cc3)nn1)Cc1ccccc1O2`, 1.99% (inactive). On to `CC(CCN1CCC(C(O)(c2ccccc2)c2ccccc2)CC1)Oc1ccc([N+](=O)[O-])cc1Cl` (configuration not stated), for which the activation is 6.54% (active).

Take `O=C(CSC(=S)N1CCOCC1)c1ccccc1`: the activation is 6.9% (active). On to `O=C(O)c1n[nH]nc1-c1ccccc1`, for which the activation is -0.64% (inactive). As for `NC(=O)c1ncn([C@@H]2O[C@H](C(=O)O)[C@@H](O)[C@H]2O)n1`, the figure is -0.43% (inactive); as for `COc1ccc(C2=NN(C(=O)c3ccccc3C(=O)O)C(c3ccccc3O)C2)cc1` (configuration not stated), 12.9% (active); as for `CC(C)C[C@H](NC(=O)CC1CCCC1)C(=O)N1CCC[C@H]1C(=O)NCc1ccccc1`, -1.97% (inactive). As for `COc1ccccc1Nc1ncc(C(C)=O)c(C)n1`, the figure is -0.49% (inactive); as for `CCOc1ccc(N(CC(=O)Nc2c(C)n(C)n(-c3ccccc3)c2=O)S(=O)(=O)c2ccc(Cl)s2)cc1`, -1% (inactive); as for `C[C@@H]1CN([C@@H](C)CO)C(=O)c2cccc(NC(=O)Nc3cccc4ccccc34)c2O[C@H]1CN(C)S(=O)(=O)c1ccccc1F`, -1.14% (inactive).

As to `CCOC(=O)c1cc2c(nc1NC(=S)Nc1ccccc1)CC(C)(CC)OC2` (configuration not stated), the activation is -0.86% (inactive).

Take `O=C(CCS(=O)(=O)c1ccccc1)Nc1ccc(Cl)c(Cl)c1`: the activation was 0.35% (inactive). Take `COc1ccc(OCc2cc(C(=O)NCC3(C)COC3)no2)c(Cl)c1`: the activation is 1.3% (inactive). Consider `Cc1ccccc1NC(=O)COC(=O)c1ccc(Sc2ncn[nH]2)c([N+](=O)[O-])c1`, for which the activation was 0.06% (inactive). Regarding `CCc1cc2c(=O)c(-c3nc4ccccc4n3C)c(CCCC(=O)O)oc2cc1OC(=O)C(C)(C)C`, the activation was -0.74% (inactive). For `COc1cccc2cc(C(=O)N(C)C)c(=O)oc12`, the activation is -0.74% (inactive). Turning to `Cc1cccc(N2Cc3ccccc3C2=NC(=O)c2ccc(Cl)nc2)c1`, the activation was 5.83% (active). The figure for `CCOC(=O)/C=C/CN(C(=O)OC(C)(C)C)S(=O)(=O)N1CC=CC1` is -0.7% (inactive); for `COc1ccc(C2CC(c3ccccc3)=NN2C(=O)c2ccc(Cl)c([N+](=O)[O-])c2)cc1` (configuration not stated) it is 0.35% (inactive); for `COC(CNC(=O)[C@H](Cc1ccccc1)NC1(C(=O)NC2CCCCC2)CCCCC1)OC` it is 0.68% (inactive). The figure for `Cc1c(C)n2c(SCC(=O)NC3CCCC3)nnc2[nH]c1=O` is -0.71% (inactive); for `Cc1cccc(Nc2nnc(SCC(=O)c3c(N)n(C4CC4)c(=O)[nH]c3=O)s2)c1C` it is -1.19% (inactive). As for `O=S(=O)(c1ccc(Br)cc1)c1nc(-c2ccccc2)oc1N1CCOCC1`, the activation was 1.01% (inactive). As for `CCCCCCCCN1C(=O)[C@@H](CC(=O)NCc2ccccc2)C[C@@]2(C(=O)OC)C1=C[C@H](C(C)(C)C)O[C@@H]2C`, the figure is 1.65% (inactive); as for `Cc1cc(C)n2ncc(C(=O)Nc3ccc4c(c3)OCCO4)c2n1`, -0.67% (inactive); as for `CN(C)CCNC(=O)c1ccc(Cl)c2cc3ccccc3nc12`, 13.5% (active). Consider `N#Cc1c(C(F)(F)F)cc(-c2ccc(Cl)cc2)nc1SCC(=O)O`, for which the activation was 6.47% (active). As for `N#CCC[C@H]1CC[C@]2(CCCN(Cc3ccc(Cl)cc3)C2)O1`, the figure is -0.47% (inactive); as for `Cc1ccc(-c2cn3cc([N+](=O)[O-])ccc3n2)cc1`, 7.66% (active); as for `Cc1cc(C)n(C(=O)CCNC(=O)c2ccccc2Cl)n1`, -1.04% (inactive).

Take `Nc1nc2c(ncn2[C@@H]2O[C@H](C(=O)N[C@H](Cc3ccccc3)C(=O)NCC3CCCCC3)[C@@H](O)[C@H]2O)c(=O)[nH]1`: the activation was 1.38% (inactive).
